In the supplement of paper PMC7156485:
± gives the standard deviation of the averaged measurements.

Tests used:
Conditions in all cases: concentration: 10 µM; 24 h
HCC1569 [1] = assay: cell number relative to DMSO (% of DMSO); higher = more cells (less growth inhibition / toxicity)
Method in brief: (§1)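 H1.0 nuclear intensity or cell number is stated as percent of the plate control, based on the median of replicates, and HCC1569 values were smoothed for positional effects. These came from HCC1569 and TDF cells treated with compounds at 10 µM for 24 h at 37 °C in triplicate, then fixed in 3.7% formaldehyde and stained with a rabbit anti-H1.0 antibody, an AlexaFluor 647 secondary and DAPI.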

TDF [2] = assay: as above
Method in brief: as §1

TDF [3] = assay: H1.0 immunofluorescence intensity relative to DMSO (% of DMSO); higher = stronger H1.0 induction, active = 120 or more
Method in brief: as §1

HCC1569 [4] = assay: H1.0 immunofluorescence intensity relative to DMSO (% of DMSO); higher = stronger H1.0 induction, active = 140 or more
Method in brief: as §1
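Wherever H1.0 immunofluorescence intensity relative to DMSO is given: TDF is a line of transformed human dermal fibroblasts of mesenchymal origin.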
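Wherever cell number relative to DMSO is given: TDF denotes transformed human dermal fibroblasts of mesenchymal origin.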

SMILES	cell number (HCC1569 [1])	cell number (TDF [2])	H1.0 immunofluorescence intensity (TDF [3])	H1.0 immunofluorescence intensity (HCC1569 [4])
CCCCCC=CCC(C=CC=CCC=CCCCC(=O)O)OO (centres undefined)	102	101	102 (inactive)	99.8 (inactive)
CN1C2CCCC1CC(=O)C2.Cl	98.6	89.2	108 (inactive)	94.5 (inactive)
Cl.NC(=O)c1ccc(OCC(O)CN2CC=C(c3ccc(F)cc3)CC2)cc1 (centres undefined)	105	107	96.4 (inactive)	106 (inactive)
CC1OC(=O)C2CC3CCCCC3C(C=CC3CCCC(C)N3C)C12 (centres undefined) [Himbacine]	103	107	92.4 (inactive)	87.4 (inactive)
CC1C2Cc3ccc(O)cc3C1(C)CCN2CC1CC1 (single isomer, unassigned; (+)) [(+)-Cyclazocine]	102	92.2	96.9 (inactive)	86.8 (inactive)
COC1C(O)C(C)OC(OC2CCC3(C=O)C(CCC4C3CCC3(C)C(C5=CC(=O)OC5)CCC43O)C2)C1O (centres undefined) [Peruvoside]	52.3	44	107 (inactive)	106 (inactive)
Cl.O=C(OC1CCN(CCCl)CC1)C(c1ccccc1)c1ccccc1 [4-Diphenylacetoxy-N-(2-chloroethyl)piperidine hydrochloride]	98.2	94.9	89.5 (inactive)	87.6 (inactive)
c1ccc2c3c([nH]c2c1)CNCC3 [Noreleagnine]	103	108	92.6 (inactive)	88.4 (inactive)
COC1C(O)C(C)OC(OC2C(Oc3cccc4c(O)c5c(=O)oc6ccc(C)c7c(=O)oc(c34)c5c67)OC(C)C(O)C2O)C1O (centres undefined) [Chartreusin]	105	99.3	100 (inactive)	108 (inactive)
Cl.O=C(CCCN1CCC2(CC1)C(=O)NCN2c1ccccc1)c1ccc(F)cc1 [Spiperone hydrochloride]	105	87.3	116 (inactive)	99.6 (inactive)
CCN1CC2(COC)CCC(O)C34C5CC6C(OC)CC(O)(C(CC23)C14)C5C6OC(C)=O (centres undefined) [Condelphine]	101	105	98.6 (inactive)	102 (inactive)
CNCCc1c[nH]c2ccc(O)cc12.O=C(O)C(=O)O [N-omega-Methyl-5-hydroxytryptamine oxalate salt]	101	103	91 (inactive)	96.1 (inactive)
C=CCN1CCC23c4c5ccc(O)c4OC2C(=O)CCC3(O)C1C5.Cl (centres undefined) [Naloxone hydrochloride]	104	98.9	97.1 (inactive)	90.6 (inactive)
NC(Cn1cc(I)c(=O)[nH]c1=O)C(=O)O (centres undefined) [S-5-Iodowillardiine]	107	107	91.2 (inactive)	111 (inactive)
Clc1cnc(Oc2ccc(Oc3ncc(Cl)cc3Cl)cc2)c(Cl)c1	100	109	97.1 (inactive)	99.2 (inactive)
COc1cc2c(c3oc4cccc(O)c4c(=O)c13)C1C=COC1O2 (centres undefined) [Sterigmatocystin]	80.2	75.6	96.5 (inactive)	92.2 (inactive)
CC(=O)OC1CC2CCC3C(CCC4(C)C3CC([N+]3(C)CCCCC3)C4OC(C)=O)C2(C)CC1[N+]1(C)CCCCC1.[Br-].[Br-] (centres undefined) [Pancuronium bromide]	103	96.9	98.8 (inactive)	99.5 (inactive)
CC(=O)OCC12CCC(C)=CC1OC1C(O)C(OC(C)=O)C2(C)C12CO2 (centres undefined) [Diacetoxyscirpenol]	56.8	13.6	128 (active)	95.6 (inactive)
O=S1(=O)N(CCN2CC=C(c3c[nH]c4cc(F)ccc34)CC2)c2cccc3c2N1CCC3	101	107	95.4 (inactive)	102 (inactive)
CCCN(CCC)C1CCc2c(F)ccc(O)c2C1.Cl (stereo not drawn) [R(+)-UH-301 hydrochloride]	103	109	89.2 (inactive)	101 (inactive)
NC(Cc1ccc(N(CCCl)CCCl)cc1)C(=O)O (centres undefined) [Melphalan]	86.3 ± 3.1	69.2 ± 5.8	104 (inactive)	96.1 (inactive)
Cl.O=C1CCC2(O)C3Cc4ccc(O)c5c4C2(CCN3CC2CC2)C1O5 (centres undefined) [Naltrexone.HCl]	101	100	90.5 (inactive)	99.8 (inactive)
CC(O)(CS(=O)(=O)c1ccc(F)cc1)C(=O)Nc1ccc(C#N)c(C(F)(F)F)c1 (centres undefined) [Bicalutamide]	99.1	104	94.6 (inactive)	98.8 (inactive)
C=CC1CN2CCC1CC2C(O)c1ccnc2ccccc12 (single isomer, unassigned; (-)) [(-)-Cinchonidine]	100	99.7	101 (inactive)	100 (inactive)
C=CC1CN2CCC1CC2C(O)c1ccnc2ccccc12 (single isomer, unassigned; (+)) [(+)-Cinchonine]	101	106	98.9 (inactive)	91.1 (inactive)
CC12Cc3cn[nH]c3CC1CCC1C2CCC2(C)C1CCC2(C)O (centres undefined) [Stanozolol]	94.4	99.5	97.2 (inactive)	87.3 (inactive)

SMILES	cell number (HCC1569 [1])	cell number (TDF [2])	H1.0 immunofluorescence intensity (TDF [3])	H1.0 immunofluorescence intensity (HCC1569 [4])
Cn1ncnc1COc1nn2c(-c3c(F)cccc3F)nnc2cc1C1CCC1	102	100	93.6 (inactive)	99.6 (inactive)
C#CCNC(C)Cc1ccccc1.Cl (stereo not drawn) [R-(-)-Desmethyldeprenyl hydrochloride]	102	103	97.2 (inactive)	90.7 (inactive)
CC(=O)OC1C(=O)C2(C)C(O)CC3OCC3(OC(C)=O)C2C(OC(=O)c2ccccc2)C2(O)CC(O)C(C)=C1C2(C)C (centres undefined) [Baccatin III]	105	112	111 (inactive)	105 (inactive)
C=CCN1CCC23c4c5ccc(O)c4OC2C(=O)CCC3(O)C1C5 (centres undefined) [Naloxone]	98.5	96.7	99.5 (inactive)	117 (inactive)
CNCC(O)c1ccc(O)cc1 (racemic)	108	111	91 (inactive)	103 (inactive)
O=C([O-])Cc1ccccc1.[Na+] [Sodium Phenylacetate]	96.8	103	96.8 (inactive)	100 (inactive)
CCCN1CCCC2Cc3nc(N)ncc3CC21.Cl.Cl (centres undefined) [Quinelorane dihydrochloride]	99.7	113	95 (inactive)	106 (inactive)
COc1ccc(C(=O)N2CCCC2=O)cc1 [Aniracetam]	100.1 ± 0.23	97.8 ± 14	92.7 (inactive)	95 (inactive)
CCOP(=O)(OCC)C(C)NC(=O)N(CCCl)N=O (centres undefined)	100	80.1	102 (inactive)	90.6 (inactive)
CN1[C@@H]2CC[C@H]1C[C@@H](OC(=O)[C@H](CO)c1ccccc1)C2 [L-Hyoscyamine]	100	117	95 (inactive)	96.2 (inactive)
O=P1(NCCCl)OCCCN1CCCl (centres undefined) [Ifosfamide]	103	105	97.2 (inactive)	112 (inactive)
CCCN(CCC)C1Cc2cc(OC)c(OC)cc2C1.O=C(O)C=CC(=O)O	103	107	97.7 (inactive)	102 (inactive)
C=C1CC2C(CCC3(C)C(=O)CCC23)C2(C)C=CC(=O)C=C12 (centres undefined) [Exemestane]	101	97.4	98.1 (inactive)	102 (inactive)
C=C1C2CC3(C1O)C1CC4C5(C)CCC(O)C4(C1N(CC)C5)C3CC2=O (centres undefined) [Songorine]	101	108	90 (inactive)	91.7 (inactive)
CC(C)C1C(=O)OC2CCN3CC=C(COC(=O)C(C)(O)C1(C)O)C23 (centres undefined) [Trichodesmine]	99.6	103	93.2 (inactive)	89.8 (inactive)
O=[N+]([O-])c1ccc(O[C@@H]2O[C@H](CO)[C@@H](O)[C@H](O)[C@H]2F)c([N+](=O)[O-])c1 [2,4-Dinitrophenyl 2-fluoro-2-deoxy-beta-D-glucopyranoside]	105	111	86.5 (inactive)	93.2 (inactive)
CC1OC(C[N+](C)(C)C)CS1.[I-] (centres undefined) [OXA-22 iodide]	99.8	116	97.2 (inactive)	95.2 (inactive)
CN1C2CCC1CC(OC(=O)C(CO)c1ccccc1)C2 (centres undefined) [Hyoscyamine]	102	98	97.8 (inactive)	94.8 (inactive)
C=C(C)C1C2OC(=O)C1C1(O)CC3OC34C(=O)OC2C14C (centres undefined) [Picrotoxinin]	105	105	95.4 (inactive)	90.9 (inactive)
CC=C1CN2CCC34C(=C(CC=O)C1CC23)Nc1ccccc14 (centres undefined) [Norfluorocurarine]	100	104	97.8 (inactive)	96.3 (inactive)
Br.Br.CN(C)CCN(C)CCc1ccc(Cl)c(Cl)c1	96.6	102	102 (inactive)	110 (inactive)
CP(=O)(O)CCCN.Cl	102	98.3	92.5 (inactive)	107 (inactive)
CP(=O)([O-])C1=CC[NH2+]CC1	96.6	98.6	91.8 (inactive)	102 (inactive)
CC1=C(O)C(=O)C2OC2C1=O (single isomer, unassigned; (-))	80	98.1	96.7 (inactive)	117 (inactive)
CC(C)NC(C)Cc1ccc(I)cc1.Cl (centres undefined) [Iofetamine hydrochloride]	105	113	91.5 (inactive)	91.7 (inactive)
